High-throughput results deposited in PubChem BioAssay by National Center for Advancing Translational Sciences (NCATS).
A selection: hits, their analogues and other compounds. The true share with any hit is near 3.1%.
EPAC2 ant val – Validation qHTS for antagonist of cAMP-regulated guanine nucleotide exchange factor 4 (EPAC2). 1.7% of 16,000 active. EPAC2 Rap1B BODIPY-GDP exchange, fluorescence. Rap guanine nucleotide exchange factor 4 (Homo sapiens), Q8WZA2. Potency, µM (doses to about 112 µM), inactives show top-dose activity, negative = inhibition, actives largely listed as inhibitors. AID 1645886, 2021;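 also: 100% = activation by cAMP agonist control; nearly all actives have a fitted effect of over 40% in size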
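Fluorescent exchange read-out: 100 nM EPAC2 with 250 nM RAP1B–BODIPY-GDP and 50 uM GDP; BODIPY-GDP release lowers fluorescence. Read at 480/540 nm every 5 min for 30 min at room temperature; normalized to 6.5 mM cAMP.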
EPAC1 agonist – Validation qHTS for agonist of cAMP-regulated guanine nucleotide exchange factor 3 (EPAC1). Potency, µM, for the others: max response, positive = active, actives largely listed as activators. Rap guanine nucleotide exchange factor 3 (Homo sapiens), O95398. AID 1645883, 2021. EPAC1 Rap1b BODIPY-GDP exchange, fluorescence. 1% of 16,000 active; also: nearly all actives have a fitted effect of over 70% in size
* = called active by the depositor; i = inactive; u = inconclusive; ! = not active in a repeat; [ ] = remark or other dose. Calls follow the shape of the dose curve; as a rule, active = well fitted curve in the direction sought with a large enough effect; inconclusive = small, poorly fitted or top-dose-only effect, or another doubt; inactive = no such curve, though single readings can be large; an effect the other way counts as inactive or inconclusive. Unless noted, % is scaled to controls: 0 for no effect and ±100 for the full control effect; potency is read from the fitted curve at half-maximal effect.

SMILES	EPAC2 ant val	EPAC1 agonist
O=C1/C(=C\c2cccs2)CCC/C1=C\c1cccs1	-0.1%	9.1%
C=CS(=O)(=O)N(Cc1ccccc1Br)[C@H](CO)Cc1ccccc1	35.5µM*	12.1%
O=C(OC[C@H]1O[C@](O)(COC(=O)c2cccnc2)[C@@H](OC(=O)c2cccnc2)[C@@H]1OC(=O)c1cccnc1)c1cccnc1	-1.1%	-15.6%
CC[C@@H](C)[C@H](N)C(=O)O	7.0%	-24.1%
Cc1c(C(=O)NCC2COCCO2)cnn1-c1ncc2c(n1)-c1ccccc1CC2 (stereo unspecified)	-1.7%	-5.7%
COc1cc(C)c(C(=O)Oc2cc(C)c(C(=O)O)c(O)c2C)c(OC)c1C	50.1µM*	-128.3%
CC[C@@]1(O)C[C@H](O[C@H]2C[C@H](N(C)C)[C@H](O[C@H]3C[C@H](O)[C@H](O[C@H]4CCC(=O)[C@H](C)O4)[C@H](C)O3)[C@H](C)O2)c2c(cc3c(c2O)C(=O)c2c(O)cccc2C3=O)[C@H]1C(=O)OC	24.9%	18.3%
Oc1ccc(/C=C\c2cc(O)cc(O)c2)cc1	28.2µM*	-16.8%
CC(C)C[C@H](NC(=O)[C@@H](COC(C)(C)C)NC(=O)[C@H](Cc1ccc(O)cc1)NC(=O)[C@H](CO)NC(=O)[C@H](Cc1c[nH]c2ccccc12)NC(=O)[C@H](Cc1cnc[nH]1)NC(=O)[C@@H]1CCC(=O)N1)C(=O)N[C@@H](CCCN=C(N)N)C(=O)N1CCC[C@H]1C(=O)NNC(N)=O	-0.2%	-11.2%
COc1ccccc1-c1ccnc(-n2ncc(C(=O)NC(c3cccnc3)C(F)(F)F)c2C)n1 (stereo unspecified)	6.2%	4.2%
C=C[C@]1(C)C[C@@H](OC(=O)CSC(C)(C)CNC(=O)[C@H](N)C(C)C)[C@]2(C)[C@H](C)CC[C@]3(CCC(=O)[C@H]32)[C@@H](C)[C@@H]1O	-24.8%	-6.1%
CN(C)c1ccc(C(=C2C=CC(=[N+](C)C)C=C2)c2ccccc2)cc1	-0.9%	-10.4%
Cc1nc2ccccc2nc1/C=C/c1ccc(N(C)C)cc1	u	-52.6%
COCCC(=O)NCC1Cc2cc(Cl)cc(-c3ccc4[nH]ccc4c3)c2O1 (stereo unspecified)	-23.0%	-10.0%
Cc1cc(C)c(S(=O)(=O)Nc2ccccc2C(F)(F)F)c(C)c1	44.7µM*	5.8%
CC(=O)[C@]1(O)Cc2c(O)c3c(c(O)c2[C@@H](O[C@H]2C[C@H](N)[C@H](O)[C@H](C)O2)C1)C(=O)c1c(O)cccc1C3=O	i	112µM*
CC(C)C[C@H](CO)N(Cc1ccccc1)S(=O)(=O)N(Cc1ccccc1)[C@@H](CO)CC(C)C	u	-74.4%
CC(CCc1ccc(O)cc1)N1CCOc2c(O)cc(-c3nc4ccccc4s3)cc2C1 (stereo unspecified)	-7.1%	7.5%
Cc1cnc2ccccc2c1/C=C/c1ccc(N(C)C)cc1	-34.1%	100µM*
CN(C)c1ccc(/C=C/c2c3c(nc4ccccc24)CCCC3)cc1	83.9%	100µM*
O=S(c1cc(Cl)cc(Cl)c1O)c1cc(Cl)cc(Cl)c1O	u	-3.0%
CC(C)=CCc1c2c(c3occ(-c4ccc(O)cc4)c(=O)c3c1O)C=CC(C)(C)O2	31.6µM*	-170.3%
O=S(=O)(O)Oc1ccc(C(c2ccc(OS(=O)(=O)O)cc2)c2ccccn2)cc1	-11.2%	22.4%
CC(=O)N1CCC2(CCCN(c3ccc(-c4ccccc4)cc3)C2)CC1	u	100µM*
C[C@@H]1[C@H](O)[C@@H](C)/C=C/C=C\C=C\C=C\C=C\C=C\C=C\[C@H](O[C@@H]2O[C@H](C)[C@@H](O)[C@H](N)[C@@H]2O)C[C@@H]2O[C@](O)(C[C@@H](O)C[C@@H](O)[C@H](O)CC[C@@H](O)C[C@@H](O)CC(=O)O[C@H]1C)C[C@H](O)[C@H]2C(=O)O (stereo in doubt)	0.8%	4.3%
SMILES	EPAC2 ant val	EPAC1 agonist
Nc1ncnc2c1nc(Sc1ccc(Cl)cc1)n2[C@H]1OC2COP(=O)(O)O[C@@H]2C1O (stereo partly specified)	0.501µM*	0.178µM*
COc1cccc(-c2nc3cc(SC)ccc3cc2CN(C(=O)c2csc(C)n2)C2CC2)c1	15.8µM*	-1.9%
CC(=O)c1ccc(F)c(-c2cc(C)cc3c2OC(CNC(=O)Cc2ccc4c(c2)OCO4)C3)c1 (stereo unspecified)	u	18.9%
CC(C)(CO)Cc1cc(C(C)(C)C)c(O)c(C(C)(C)C)c1	56.2µM*!	4.4%
CCCCC(=O)OCC(=O)[C@]1(O)Cc2c(O)c3c(c(O)c2[C@@H](O[C@H]2C[C@H](NC(=O)C(F)(F)F)[C@H](O)[C@H](C)O2)C1)C(=O)c1c(OC)cccc1C3=O	-3.6%	-7.8%
COCc1ccc(C(=O)N2CCOc3ccc(CN4CCN(c5ccc(F)cc5)CC4)cc3C2)o1	-8.2%	-11.7%
COc1ccc(CN2CCOc3ccc(CN4CCC(Oc5cccnc5)CC4)cc3C2)c(F)c1	3.2%	-11.8%
Cc1cc(C(=O)NCC2CCC3(CCN(Cc4ccc(-c5ccccc5)cc4)CC3)O2)n(C)n1 (stereo unspecified)	u	4.7%
O=C(/C=C/c1ccc(O)cc1)c1ccc(O)cc1O	u	-4.2%
CCc1oc2ccccc2c1C(=O)c1cc(Br)c(O)c(Br)c1	44.7µM*	-42.4%
Cc1c(C(=O)NCc2cccc(F)c2)sc2ncnc(NCC3CCCO3)c12 (stereo unspecified)	3.4%	-11.4%
CC(=O)Nc1cc(C(=O)N2CC3(C)CC2CC(C)(C)C3)cc2ncn(CCc3ccccn3)c12 (stereo unspecified)	-0.9%	-2.4%
Cc1cc2c(c(-c3ccc(Cl)cc3)c1)OC(CNC(=O)CCC(=O)N(C)C)C2 (stereo unspecified)	u	-17.6%
CC(=O)Nc1ccc(SC[C@H](C)CN2CC[C@H](C(C)(C)C)CCC2=O)cc1	56.2µM*	-0.8%
CC(=O)c1ccc(F)c(-c2cc(C)cc3c2OC(CNC(=O)c2csc(C)n2)C3)c1 (stereo unspecified)	-31.6%	8.3%
COc1ccccc1N1CCN(c2nc(CNC(=O)c3cc(C)oc3C)nc3ccccc23)CC1	-5.6%	-2.1%
CC(C)CN(C[C@@H](O)[C@H](Cc1ccccc1)NC(=O)O[C@@H]1CCOC1)S(=O)(=O)c1ccc(N)cc1	-5.1%	-13.1%
O=C(Nc1ccc(/C=C/c2ccc(NC(=O)c3cc(S(=O)(=O)O)c4cccnc4c3O)cc2S(=O)(=O)O)c(S(=O)(=O)O)c1)c1cc(S(=O)(=O)O)c2cccnc2c1O	22.4µM*	u
COc1ccc(/C=C/C(=O)c2cccs2)c(OC)c1	-24.1%	u
COc1ccccc1C(=O)N(Cc1cc2cccc(C)c2nc1N1CCC(O)CC1)C1CC1	-12.3%	4.3%
COC(=O)c1c(OC)cc2c(c1C)Oc1c(Cl)c(OC(C)=O)c(Cl)c(C)c1C(=O)O2	11.2µM*	-25.5%
Cc1[nH]c2ccccc2c1/C=C/c1cnc2ccccc2n1	-4.8%	8.8%
O=C(c1ccco1)N1CCC2(CC1)CN(c1cccc(-c3ccccc3)c1)C2	u	100µM*
COc1ccc(SC[C@H](C)CN2CC[C@H](C)CCC2=O)cc1	50.1µM*	3.2%
C/C1=C2N=C(/C=C3N=C(/C(C)=C4\[N-]C(C(CC(N)=O)C4(C)CCC(=O)NCC(C)OP(=O)([O-])OC4C(CO)OC(n5cnc6cc(C)c(C)cc65)C4O)C4(C)N=C1C(CCC(N)=O)C4(C)CC(N)=O)C(CCC(N)=O)C\3(C)C)C(CCC(N)=O)C/2(C)CC(N)=O.[CH3-].[Co+3] (stereo unspecified)	10µM*	2.1%
CCc1ccc(S(=O)(=O)NCc2nc(N3CCCC3)c3cccc(C)c3n2)cc1	u	15.3%
COc1cccc2c1C(=O)c1c(O)c3c(c(O)c1C2=O)C[C@@](O)(C(C)=O)C[C@@H]3O[C@H]1C[C@H](N)[C@H](O)[C@H](C)O1	41.4%[29.6 µM]	112µM*!
CNCC(=O)N[C@@H](CCCN=C(N)N)C(=O)N[C@H](C(=O)N[C@@H](Cc1ccc(O)cc1)C(=O)N[C@H](C(=O)N[C@@H](Cc1cnc[nH]1)C(=O)N1CCC[C@H]1C(=O)N[C@@H](C)C(=O)O)C(C)C)C(C)C	-9.2%	-1.5%
NC(Cc1ccccc1)C(=O)O (stereo unspecified)	7.2%	-8.0%
